Source: PubChem BioAssay
Several values for one entry are separate records, joined by “and”; a condition that tells them apart may be missing. Equal entries are not always repeated. Activity calls are given as the source filed them.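 How the source made its calls, unless noted: active means mean z-score across replicates of 1.96 or higher in either the MELAS or the Rieske mutant cell line; inactive means the rest.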

Columns and labels:
[1] = tested on: Hepatitis C virus NS3 helicase; experiment: HCV NS3 helicase inhibitors, primary screen, biochemical, fluorescence polarization, NIH Clinical Collection (AID 743270; call rule not given here); conditions: NS3 helicase binding to Cy5-dT15 DNA, stronger effect = higher value, concentration not given here
[2] = biological target: Single-stranded DNA-binding protein (Escherichia coli (strain K12)) (UniProt P0AGE0); experiment: E. coli SSB displacement from DNA, counter-screen for HCV NS3 helicase inhibitor project, biochemical, fluorescence polarization, NIH Clinical Collection (AID 743271; in the data active means inhibition above about 28%); conditions: stronger effect = higher value, concentration not given here
[3] = fluorescence interference in NS3h assay format, artefact control for HCV NS3 helicase inhibitor project, biochemical, NIH Clinical Collection (AID 743272; call rule not given here;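 further: HCV NS3 helicase with a Cy5 labelled single stranded DNA probe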); conditions: fluorescence interference counterscreen, stronger effect = lower value
[4] = stimulators of nuclear beta-catenin in C2C12, primary screen, imaging, WNT3A-conditioned medium, mouse C2C12, NPC library (AID 1117326; in the data active means nuclear beta-catenin stimulation mostly above about 4.2%, no sharp cut-off; inactive means mostly below about 10%); conditions: stronger effect = higher value
[5] = stimulators of insulin release from INS-1E, primary screen, cell-based, 5 mM glucose, NPC library (AID 1117329;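 active means compound raises insulin release from rat beta cells at 5 mM glucose, no numeric limit stated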); conditions: rat INS-1E insulin secretion, at 10 µM, stronger effect = higher value
[6] = growth inhibition of GSK3B-pretreated HCT116 cells – cell-based, CellTiter-Glo, 0.2 to 20 µM (AID 1117336;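 active means compounds lowering colon cancer cell viability after pretreatment blocking the GSK3B kinase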); conditions: HCT116 viability after GSK3B inhibitor, at 20 µM, stronger effect = higher value
[7] = inhibition of endothelial tube formation, primary screen, imaging, VEGF stimulated, CD31 staining, tube area, NPC library (AID 1117340;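 active means compound that reduces growth-factor-driven endothelial tube area in a mixed cell culture, no cutoff stated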); conditions: VEGF-stimulated ADSC/ECFC co-culture, at 10 µM, stronger effect = higher value
[8] = glucagon-like peptide 1 release enhancers, primary assay, NCI-H716 cell line, NPC library (AID 1117341;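 active means compound raises GLP1 secretion from the human gut endocrine cells, with no numeric limit stated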); conditions: NCI-H716 cells, at 10 µM, stronger effect = higher value
[9] = HCT116 colon cancer cell growth inhibition, primary screen, CellTiter-Glo luminescence, NPC library (AID 1117342;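 active means compounds that lower survival of HCT116 colon cancer cells in the luminescence readout, no numeric limit stated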); conditions: at 20 µM (top of the series)
[10] = CellTiter-Glo luminescent readout of SW480 viability loss, NPC library primary (AID 1117343;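 active means compounds that lower viability of the colon cancer cells in the luminescence readout, with no numeric limit stated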); conditions: CellTiter-Glo luminescence; at 20 µM (top of the series)
[11] = decreased DLD-1 cellular survival, CellTiter-Glo luminescent readout, NPC compound collection, primary HTS (AID 1117346;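 active means compounds that lower survival of DLD-1 colon cancer cells in the luminescence readout, no cutoff given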); conditions: DLD-1 viability, CellTiter-Glo luminescence; at 20 µM (top of the series)
[12] = biological target: 6-phosphogluconate dehydrogenase, decarboxylating (Homo sapiens) (UniProt P52209); experiment: 6PGD enzyme inhibitors, primary screen, biochemical, human, recombinant enzyme, NADPH absorbance (AID 1159550;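 active means at least 20% inhibition of 6-phosphogluconate dehydrogenase activity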); conditions: recombinant 6PGD, NADPH absorbance 341 nm; at 10 µM; stronger effect = higher value
Sequence of 6-phosphogluconate dehydrogenase, decarboxylating (Homo sapiens) (P52209 whole entry, looked up): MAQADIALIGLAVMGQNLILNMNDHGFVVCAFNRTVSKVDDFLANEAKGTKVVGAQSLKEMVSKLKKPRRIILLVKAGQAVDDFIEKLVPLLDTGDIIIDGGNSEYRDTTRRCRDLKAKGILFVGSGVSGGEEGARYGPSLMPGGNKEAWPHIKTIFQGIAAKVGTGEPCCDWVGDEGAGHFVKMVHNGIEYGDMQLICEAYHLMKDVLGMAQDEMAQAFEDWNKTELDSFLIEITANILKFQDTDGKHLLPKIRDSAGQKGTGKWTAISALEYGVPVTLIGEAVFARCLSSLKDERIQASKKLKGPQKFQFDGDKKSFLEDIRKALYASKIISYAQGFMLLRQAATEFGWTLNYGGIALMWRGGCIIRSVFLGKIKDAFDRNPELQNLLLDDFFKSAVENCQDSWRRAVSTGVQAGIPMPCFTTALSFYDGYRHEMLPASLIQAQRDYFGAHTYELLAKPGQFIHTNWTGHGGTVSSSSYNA

[13] = differential killing of epithelial or mesenchymal cells, primary screen, imaging, PC-3E GFP, TEM4-18 mCherry, co-culture (AID 1345086;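 active means compounds killing one labelled cell type while sparing the other, by normalised counts and ratio limits, not self-fluorescent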;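 on all read-outs here: cells exposed to compound for 72 h before imaging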;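 on red/green cell ratio (normalised): normalised mesenchymal count divided by normalised epithelial count so high means epithelial killing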); conditions: imaging cell counts, at 1 µM; for red/green cell ratio (normalised): actives lie on both sides, counts scaled to control wells, 1 = unselective
[14] = survival rescue of mitochondrial mutant cells in low glucose, primary screen, MELAS cybrids, Rieske KO mouse fibroblasts, CellTiter-Glo (AID 1508586);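 further: z relative to plate mean and SD of compound and empty wells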
[15] = biological target: NAD(+) hydrolase SARM1 (Homo sapiens) (UniProt Q6SZW1); experiment: SARM1 TIR NADase inhibitors, cell lysate, NAD-Glo luminescence (AID 1508614;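 active means compound whose remaining NAD level is above about 45 nM, limit read from the data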); conditions: SAM-TIR HEK293T lysate NADase, at 1 µM, stronger effect = higher value
Sequence of NAD(+) hydrolase SARM1 (Homo sapiens) (Q6SZW1 whole entry, looked up, the tested form may be a part): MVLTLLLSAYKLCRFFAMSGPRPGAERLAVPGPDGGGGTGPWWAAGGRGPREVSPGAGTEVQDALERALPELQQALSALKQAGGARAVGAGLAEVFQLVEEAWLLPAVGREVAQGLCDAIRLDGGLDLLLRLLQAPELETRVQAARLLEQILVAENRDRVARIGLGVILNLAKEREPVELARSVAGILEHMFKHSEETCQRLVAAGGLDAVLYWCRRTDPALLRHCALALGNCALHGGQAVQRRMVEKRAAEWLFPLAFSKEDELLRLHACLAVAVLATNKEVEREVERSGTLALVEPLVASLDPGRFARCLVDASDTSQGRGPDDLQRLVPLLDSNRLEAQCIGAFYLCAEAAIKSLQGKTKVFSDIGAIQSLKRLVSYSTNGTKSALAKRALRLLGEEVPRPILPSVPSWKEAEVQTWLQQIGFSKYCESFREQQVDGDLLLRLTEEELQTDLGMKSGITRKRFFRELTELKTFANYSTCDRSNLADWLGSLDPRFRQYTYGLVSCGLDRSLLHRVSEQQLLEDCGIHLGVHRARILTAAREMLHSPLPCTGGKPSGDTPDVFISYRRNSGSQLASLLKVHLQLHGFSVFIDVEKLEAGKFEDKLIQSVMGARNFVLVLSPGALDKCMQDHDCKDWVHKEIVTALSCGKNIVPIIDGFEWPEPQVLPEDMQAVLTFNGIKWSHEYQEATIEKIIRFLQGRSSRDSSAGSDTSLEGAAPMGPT

[16] = biological target: Mitogen-activated protein kinase 7 (Homo sapiens) (UniProt Q13164); experiment: ERK5 transactivation activators in reporter cells, primary screen, cell-based, HTS (AID 1508626;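 active means luciferase signal above three times the same-plate solvent-only control wells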;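 further: luciferase driven by Gal4-ERK5 fusion binding five Gal4 sites before minimal TATA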); conditions: HeLa Gal4-ERK5 transactivation, 18 h, at 5 µM, stronger effect = higher value
Sequence of Mitogen-activated protein kinase 7 (Homo sapiens) (Q13164 whole entry, looked up, the tested form may be a part): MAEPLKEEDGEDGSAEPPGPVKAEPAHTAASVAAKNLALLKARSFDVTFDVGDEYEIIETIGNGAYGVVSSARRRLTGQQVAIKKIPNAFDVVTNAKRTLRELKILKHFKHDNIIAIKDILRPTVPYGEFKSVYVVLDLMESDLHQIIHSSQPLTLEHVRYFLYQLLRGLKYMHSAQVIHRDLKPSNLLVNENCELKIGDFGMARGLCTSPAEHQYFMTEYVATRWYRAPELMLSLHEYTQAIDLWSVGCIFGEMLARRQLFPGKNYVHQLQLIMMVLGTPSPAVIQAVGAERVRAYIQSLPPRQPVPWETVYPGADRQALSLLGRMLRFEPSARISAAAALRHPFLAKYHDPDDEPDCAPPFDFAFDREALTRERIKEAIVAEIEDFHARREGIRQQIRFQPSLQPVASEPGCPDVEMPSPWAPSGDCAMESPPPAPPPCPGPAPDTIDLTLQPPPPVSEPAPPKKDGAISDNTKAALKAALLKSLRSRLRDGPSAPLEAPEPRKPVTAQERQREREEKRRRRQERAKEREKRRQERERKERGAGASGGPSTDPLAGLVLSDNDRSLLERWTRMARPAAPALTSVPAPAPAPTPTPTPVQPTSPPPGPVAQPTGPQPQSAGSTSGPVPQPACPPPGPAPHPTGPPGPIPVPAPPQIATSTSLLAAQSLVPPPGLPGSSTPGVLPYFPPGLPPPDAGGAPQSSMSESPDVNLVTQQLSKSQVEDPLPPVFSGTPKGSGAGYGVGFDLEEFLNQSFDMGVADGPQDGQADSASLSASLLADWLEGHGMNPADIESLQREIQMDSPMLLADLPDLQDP

F380Y = experiment: modulators of BK channel variants, profiling panel, selectivity assay, cell-based, U2OS BacMam, thallium flux, beta subunits (AID 1259406;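 active means thallium flux through the channel raised or lowered by more than 3 SD from vehicle-only wells, actives on both sides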;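 further: initial slope of Thallos dye fluorescence rise after thallium is added; log ratio against the mean of 0.3% DMSO vehicle wells on the same plate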); conditions: at 30 µM
F380Y/beta2Delta = experiment: as above; conditions: at 30 µM
[17] = biological target: Calcium-activated potassium channel subunit alpha-1 (Homo sapiens) + Leucine-rich repeat-containing protein 26 (Homo sapiens) (UniProt Q12791+Q2I0M4); experiment: as above; conditions: F380Y/Slo1WT/gamma1, at 30 µM
Sequence of Calcium-activated potassium channel subunit alpha-1 (Homo sapiens) + Leucine-rich repeat-containing protein 26 (Homo sapiens) (Q2I0M4 whole entry, looked up, one chain of several): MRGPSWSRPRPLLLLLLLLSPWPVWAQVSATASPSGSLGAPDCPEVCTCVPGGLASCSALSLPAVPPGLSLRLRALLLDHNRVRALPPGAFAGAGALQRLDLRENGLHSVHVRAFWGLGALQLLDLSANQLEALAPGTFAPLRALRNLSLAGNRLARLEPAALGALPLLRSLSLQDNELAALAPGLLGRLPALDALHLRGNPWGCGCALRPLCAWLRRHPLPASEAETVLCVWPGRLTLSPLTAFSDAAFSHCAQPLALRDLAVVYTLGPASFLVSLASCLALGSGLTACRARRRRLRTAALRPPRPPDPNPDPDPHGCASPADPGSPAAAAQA

[18] = sensitizers of A549 cells to miR-34 induction, primary screen, imaging, A549 dox-inducible miR-34, nuclei and caspase counts (AID 1347080;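 active means compounds whose cell count with miR-34 switched on is under 0.7 times the count with it off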); conditions: A549 miR-34 inducible, Hoechst nuclei count, 48 h
[19] = measured here: epithelial PC-3E GFP cell survival
[20] = measured here: mesenchymal TEM4-18 mCherry cell survival
[21] = MELAS cybrid survival, CellTiter-Glo 48 h, stronger effect = higher value
[22] = Rieske KO mouse fibroblast survival, CellTiter-Glo 72 h

COc1ccc2c(c1)c(CC(=O)O)c(C)n2C(=O)c1ccc(Cl)cc1
0.91: normalised cell number [13, 19]
inactive: inhibition [1] -3.56% | inhibition [2] -2.41% | fluorescence ratio [3] 1.01 | nuclear beta-catenin stimulation ([4]; at 10 µM) 0.6% | insulin secretion stimulation [5] -1% | viability decrease [6] -52.1% | tube area decrease [7] -10.5% | GLP1 secretion stimulation [8] 1.6% | inhibition of viability [9] 0.43% | viability decrease (inhibition) [10] 10.6% | viability decrease (inhibition) [11] 3.4% | inhibition [12] -5.45% | red/green cell ratio (normalised) [13] 1.02 | z-score [14, 21] -0.268 and 0.659 and 0.23 | remaining NAD [15] 10 nM | luciferase signal [16] 36 AU | log fold change Tl+ flux (F380Y) 0.0847 | log fold change Tl+ flux [17] 0.0683
-0.036 and -0.235 and -0.118: z-score [14, 22]
active: log fold change Tl+ flux (F380Y/beta2Delta) 0.11
0.93: normalised cell number [13, 20]
1%: nuclear beta-catenin stimulation ([4]; stimulation, at 2 µM)

Nc1nc2ccc(OC(F)(F)F)cc2s1
active: viability decrease (inhibition) [10] 88.8%
-0.8%: nuclear beta-catenin stimulation ([4]; stimulation, at 2 µM)
0.111 and -0.202 and -1.33: z-score [14, 22]
inactive: inhibition [1] -5.94% | inhibition [2] -0.87% | fluorescence ratio [3] 0.87 | nuclear beta-catenin stimulation ([4]; at 10 µM) 0.7% | insulin secretion stimulation [5] -2.4% | viability decrease [6] 32.5% | tube area decrease [7] 34% | GLP1 secretion stimulation [8] 0.6% | inhibition of viability [9] 21.7% | viability decrease (inhibition) [11] 47.1% | inhibition [12] 2.66% | red/green cell ratio (normalised) [13] 1.07 | z-score [14, 21] 0.0258 and 0.56 and -1.11 | remaining NAD [15] 10 nM
1.04: normalised cell number [13, 19]
1.11: normalised cell number [13, 20]

CC(=O)O[C@]1(C(C)=O)CC[C@H]2[C@@H]3C=C(C)C4=CC(=O)CC[C@]4(C)[C@H]3CC[C@@]21C
-0.239 and -0.33: z-score [14, 22]
7300 and 6980: cell count ([18]; measured here: total cells with miR-34 induction, stronger effect = lower value)
1.65 and 1.15: fold change ([18]; measured here: relative caspase fold change +Dox/-Dox)
inactive: inhibition [1] 3.56% | inhibition [2] 3.75% | fluorescence ratio [3] 0.98 | nuclear beta-catenin stimulation ([4]; at 10 µM) 2.7% | insulin secretion stimulation [5] 0.1% | viability decrease [6] -86.9% | tube area decrease [7] -10.2% | GLP1 secretion stimulation [8] 0% | inhibition of viability [9] 46.5% | viability decrease (inhibition) [11] 22.4% | inhibition [12] -2.23% | fold change ([18]; stronger effect = lower value, cell number ratio, induced over uninduced) 0.793 and 0.839 | z-score [14, 21] -0.444 and 0.0969 | remaining NAD [15] 10 nM | luciferase signal [16] 52 AU | log fold change Tl+ flux (F380Y) 0.00819 | log fold change Tl+ flux (F380Y/beta2Delta) 0.0101 | log fold change Tl+ flux [17] -0.00133
1.9%: nuclear beta-catenin stimulation ([4]; stimulation, at 2 µM)
9200 and 8320: cell count ([18]; measured here: total cells without miR-34 induction)
active: viability decrease (inhibition) [10] 59.6%
